Screen size: about 5,500 compounds; about 2,000 (36%) were called active. Roughly 18% stayed inconclusive and do not appear here. No stated cut-off is given here; in the data, active means normalized growth mostly below about 0.91 (no sharp cut-off); inconclusive means no clear call, values can overlap the other calls; inactive means mostly above about 0.92. The list shows a part of the results.
Assay: chemical genetic growth profiling, strain panel (AID 1159580);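 further: tested at 20 µM; growth read once vehicle control cultures reached saturation at 30 °C; 1 = growth at the plate median or of vehicle wells; lower values mean less growth of the strain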
Conditions: growth OD
[1] = S. cerevisiae deletion strains, locus YCL061C, strain MRC1, hits give low values
[2] = S. cerevisiae deletion strains, locus YHR030C, strain SLT2, hits give low values
[3] = S. cerevisiae deletion strains, locus YJL187C, strain SWE1, hits give low values
[4] = S. cerevisiae deletion strains, locus YAL013W, strain DEP1, hits give low values
[5] = S. cerevisiae deletion strains, locus YDR150W, strain NUM1, hits give low values
[6] = S. cerevisiae deletion strains, locus YGR078C, strain PAC10, hits give low values
[7] = S. cerevisiae deletion strains, locus YJR075W, strain HOC1, hits give low values
[8] = S. cerevisiae deletion strains, locus YMR263W, strain SAP30, hits give low values
[9] = S. cerevisiae deletion strains, locus YMR307W, strain GAS1, hits give low values
[10] = S. cerevisiae deletion strains, locus YNL322C, strain KRE1, hits give low values
[11] = S. cerevisiae deletion strains, locus YPL055C, strain LGE1, hits give low values
[12] = S. cerevisiae deletion strains, locus YPL241C, strain CIN2, hits give low values
[13] = S. cerevisiae deletion strains, locus YAL040C, strain CLN3, hits give low values
[14] = S. cerevisiae deletion strains, locus YCL061C, strain MRC1 (second series), hits give low values
[15] = S. cerevisiae deletion strains, locus YDR363W, strain ESC2, hits give low values
[16] = S. cerevisiae deletion strains, locus YER002W, strain NOP16, hits give low values
[17] = S. cerevisiae deletion strains, locus YNL175C, strain NOP13, hits give low values
[18] = S. cerevisiae deletion strains, locus YNL197C, strain WHI3, hits give low values
[19] = S. cerevisiae deletion strains, locus YNL224C, strain SQS1, hits give low values
[20] = S. cerevisiae deletion strains, locus YOR083W, strain WHI5 (second series), hits give low values

Measured: normalized growth

COc1cc(C(=O)NCCCCCC(=O)O)cc(OC)c1OC
inactive: S. cerevisiae deletion strains, locus YAL021C, strain ccr4, hits give low values 0.976 | S. cerevisiae deletion strains, locus YAL026C, strain drs2, hits give low values 0.981 | S. cerevisiae deletion strains, locus YAL030W, strain snc1, hits give low values 0.959 | S. cerevisiae deletion strains, locus YBL061C, strain skt5, hits give low values 0.973 | S. cerevisiae deletion strains, locus YBR009C, strain hhf1, hits give low values 0.977 | S. cerevisiae deletion strains, locus YBR023C, strain chs3, hits give low values 0.986 | S. cerevisiae deletion strains, locus YBR171W, strain sec66, hits give low values 0.97 | S. cerevisiae deletion strains, locus YBR231C, strain swc5, hits give low values 0.978 | S. cerevisiae deletion strains, locus YBR279W, strain paf1, hits give low values 0.979 | S. cerevisiae deletion strains, locus YCL011C, strain gbp2, hits give low values 0.977 | S. cerevisiae deletion strains, locus YCL016C, strain dcc1, hits give low values 0.982 | [1] 0.995 | S. cerevisiae deletion strains, locus YCL069W, strain vba3, hits give low values 0.984 | S. cerevisiae deletion strains, locus YCR088W, strain abp1, hits give low values 0.986 | S. cerevisiae deletion strains, locus YDL005C, strain med2, hits give low values 0.973 | S. cerevisiae deletion strains, locus YDL040C, strain nat1, hits give low values 0.981 | S. cerevisiae deletion strains, locus YDR001C, strain nth1, hits give low values 0.969 | S. cerevisiae deletion strains, locus YDR069C, strain doa4, hits give low values 0.973 | S. cerevisiae deletion strains, locus YDR137W, strain rgp1, hits give low values 0.975 | S. cerevisiae deletion strains, locus YDR159W, strain sac3, hits give low values 0.966 | S. cerevisiae deletion strains, locus YDR195W, strain ref2 0.966 | S. cerevisiae deletion strains, locus YDR297W, strain sur2, hits give low values 0.962 | S. cerevisiae deletion strains, locus YDR334W, strain swr1, hits give low values 0.935 | S. cerevisiae deletion strains, locus YDR335W, strain msn5, hits give low values 0.975 | S. cerevisiae deletion strains, locus YDR392W, strain spt3, hits give low values 0.983 | S. cerevisiae deletion strains, locus YEL003W, strain gim4, hits give low values 0.98 | S. cerevisiae deletion strains, locus YEL037C, strain rad23, hits give low values 0.985 | S. cerevisiae deletion strains, locus YEL061C, strain CIN8 (second series), hits give low values 0.974 | S. cerevisiae deletion strains, locus YER015W, strain faa2, hits give low values 0.972 | S. cerevisiae deletion strains, locus YER016W, strain bim1, hits give low values 0.981 | S. cerevisiae deletion strains, locus YER111C, strain swi4, hits give low values 0.979 | S. cerevisiae deletion strains, locus YER155C, strain BEM2 (second series), hits give low values 0.969 | S. cerevisiae deletion strains, locus YFR010W, strain ubp6, hits give low values 0.966 | S. cerevisiae deletion strains, locus YGL167C, strain pmr1, hits give low values 0.986 | S. cerevisiae deletion strains, locus YGL173C, strain kem1, hits give low values 0.959 | S. cerevisiae deletion strains, locus YGL227W, strain vid30, hits give low values 0.976 | S. cerevisiae deletion strains, locus YGL240W, strain doc1, hits give low values 0.972 | S. cerevisiae deletion strains, locus YGL253W, strain hxk2, hits give low values 0.986 | S. cerevisiae deletion strains, locus YHR013C, strain ard1, hits give low values 0.973 | S. cerevisiae deletion strains, locus YHR027C, strain rpn1, hits give low values 0.964 | [2] 0.972 | S. cerevisiae deletion strains, locus YHR079C, strain IRE1, hits give low values 0.974 | S. cerevisiae deletion strains, locus YHR142W, strain chs7, hits give low values 0.981 | S. cerevisiae deletion strains, locus YJL092W, strain hpr5, hits give low values 0.994 | S. cerevisiae deletion strains, locus YJL095W, strain BCK1 (second series), hits give low values 0.977 | S. cerevisiae deletion strains, locus YJL095W, strain BCK1, hits give low values 1.02 | S. cerevisiae deletion strains, locus YJL115W, strain asf1, hits give low values 0.975 | S. cerevisiae deletion strains, locus YJL129C, strain trk1, hits give low values 0.999 | S. cerevisiae deletion strains, locus YJL154C, strain vps35, hits give low values 0.97 | S. cerevisiae deletion strains, locus YJL164C, strain tpk1, hits give low values 0.998 | S. cerevisiae deletion strains, locus YJL166W, strain qcr8, hits give low values 0.974 | [3] 0.983 | S. cerevisiae deletion strains, locus YJR066W, strain TOR1, hits give low values 0.923 | S. cerevisiae deletion strains, locus YKL160W, strain elf1, hits give low values 0.992 | S. cerevisiae deletion strains, locus YKR026C, strain gcn3, hits give low values 0.993 | S. cerevisiae deletion strains, locus YKR091W, strain srl3, hits give low values 0.984 | S. cerevisiae deletion strains, locus YLL001W, strain dnm1, hits give low values 0.998 | S. cerevisiae deletion strains, locus YLL026W, hits give low values 0.964 | S. cerevisiae deletion strains, locus YLL041C, strain sdh2, hits give low values 0.981 | S. cerevisiae deletion strains, locus YLR027C, strain aat2, hits give low values 0.977 | S. cerevisiae deletion strains, locus YLR113W, strain HOG1, hits give low values 1.01 | S. cerevisiae deletion strains, locus YLR221C, strain rsa3, hits give low values 0.991 | S. cerevisiae deletion strains, locus YLR258W, strain gsy2, hits give low values 0.987 | S. cerevisiae deletion strains, locus YLR262C, strain YPT6 (second series), hits give low values 0.962 | S. cerevisiae deletion strains, locus YLR320W, strain mms22, hits give low values 0.985 | S. cerevisiae deletion strains, locus YLR342W, strain FKS1, hits give low values 0.985 | S. cerevisiae deletion strains, locus YLR357W, strain rsc2, hits give low values 1.01 | S. cerevisiae deletion strains, locus YLR370C, strain arc18, hits give low values 0.973 | S. cerevisiae deletion strains, locus YLR384C, strain iki3, hits give low values 0.975 | S. cerevisiae deletion strains, locus YML120C, strain ndi1, hits give low values 0.987 | S. cerevisiae deletion strains, locus YMR058W, strain fet3, hits give low values 0.974 | S. cerevisiae deletion strains, locus YMR125W, strain sto1, hits give low values 0.979 | S. cerevisiae deletion strains, locus YMR129W, hits give low values 0.995 | S. cerevisiae deletion strains, locus YMR205C, strain PFK2, hits give low values 0.968 | S. cerevisiae deletion strains, locus YMR231W, strain pep5, hits give low values 0.991 | S. cerevisiae deletion strains, locus YNL071W, strain lat1, hits give low values 0.985 | S. cerevisiae deletion strains, locus YNL183C, strain NPR1, hits give low values 0.935 | S. cerevisiae deletion strains, locus YNL209W, strain ssb2, hits give low values 0.977 | S. cerevisiae deletion strains, locus YNL248C, strain rpa49, hits give low values 0.986 | S. cerevisiae deletion strains, locus YNL322C, strain KRE1 (second series), hits give low values 0.966 | S. cerevisiae deletion strains, locus YNR049C, strain mso1, hits give low values 0.976 | S. cerevisiae deletion strains, locus YOR001W, strain rrp6, hits give low values 0.977 | S. cerevisiae deletion strains, locus YOR070C, strain gyp1, hits give low values 0.978 | S. cerevisiae deletion strains, locus YOR080W, strain dia2, hits give low values 0.974 | S. cerevisiae deletion strains, locus YOR083W, strain WHI5, hits give low values 0.98 | S. cerevisiae deletion strains, locus YOR106W, strain vam3, hits give low values 0.979 | S. cerevisiae deletion strains, locus YOR231W, strain MKK1, hits give low values 0.99 | S. cerevisiae deletion strains, locus YOR265W, strain rbl2, hits give low values 0.973 | S. cerevisiae deletion strains, locus YOR270C, strain vph1, hits give low values 0.996 | S. cerevisiae deletion strains, locus YOR290C, strain snf2, hits give low values 0.976 | S. cerevisiae deletion strains, locus YPL051W, strain arl3, hits give low values 0.988 | S. cerevisiae deletion strains, locus YPL078C, strain atp4, hits give low values 0.98 | S. cerevisiae deletion strains, locus YPL106C, strain sse1, hits give low values 0.916 | S. cerevisiae deletion strains, locus YPL240C, strain hsp82, hits give low values 0.982 | S. cerevisiae deletion strains, locus YPL256C, strain CLN2, hits give low values 0.93

CC(OCc1ccccc1)C(NC(=O)OC(C)(C)C)C(N)=O (stereo not drawn)
inactive: [4] 0.998 | S. cerevisiae deletion strains, locus YBR229C, strain ROT2, hits give low values 0.994 | [1] 0.993 | S. cerevisiae deletion strains, locus YDL101C, strain DUN1, hits give low values 0.993 | S. cerevisiae deletion strains, locus YDL134C, strain PPH21, hits give low values 0.994 | [5] 0.985 | S. cerevisiae deletion strains, locus YEL061C, strain CIN8, hits give low values 0.988 | [6] 0.997 | [2] 0.903 | S. cerevisiae deletion strains, locus YHR087W, strain rtc3, hits give low values 0.988 | [3] 1 | S. cerevisiae deletion strains, locus YJR043C, strain POL32, hits give low values 0.974 | [7] 1.02 | S. cerevisiae deletion strains, locus YLR039C, strain RIC1, hits give low values 0.977 | S. cerevisiae deletion strains, locus YLR058C, strain SHM2 (second series), hits give low values 1 | S. cerevisiae deletion strains, locus YLR085C, strain ARP6, hits give low values 1.02 | S. cerevisiae deletion strains, locus YLR262C, strain YPT6, hits give low values 0.864 | S. cerevisiae deletion strains, locus YML094W, strain GIM5, hits give low values 1.04 | S. cerevisiae deletion strains, locus YMR219W, strain ESC1, hits give low values 0.991 | [8] 0.976 | [9] 1.07 | S. cerevisiae deletion strains, locus YNL153C, strain GIM3, hits give low values 0.998 | S. cerevisiae deletion strains, locus YNL298W, strain CLA4 (second series), hits give low values 0.974 | [10] 0.985 | S. cerevisiae deletion strains, locus YNR030W, strain Alg12, hits give low values 0.961 | [11] 1.02 | [12] 1 | S. cerevisiae deletion strains, locus YPR135W, strain CTF4, hits give low values 0.9 | S. cerevisiae strains, strain wild type, hits give low values 0.971

COc1cc(-c2ccc(=O)[nH]n2)ccc1OC(F)F
inactive: [13] 0.975 | [14] 1.01 | [15] 0.997 | [16] 1 | [6] 1.01 | [7] 1 | [9] 0.995 | S. cerevisiae deletion strains, locus YNL128W, strain TEP1, hits give low values 1.01 | [17] 1.03 | [18] 0.994 | [19] 1.01 | [10] 0.997 | [20] 1.02 | [11] 1.02 | [12] 1

Cn1ccnc1
inactive: [4] 1.01 | [13] 1.01 | [14] 1 | [5] 1 | [15] 1.01 | [16] 1 | [6] 1.01 | [8] 1.01 | [9] 1 | [17] 1 | [18] 1 | [19] 1.01 | [20] 1.02 | [11] 1
